Most compounds without a hit are left out; they make up all but 19% or so of the library.
TDP1 cell CPT: qHTS for Inhibitors of human tyrosyl-DNA phosphodiesterase 1 (TDP1): qHTS in cells in presence of CPT; chicken DT40 Tdp1-/-;hTDP1 cells + 20 nM CPT, ATP luminescence, 48 h; Potency, µM (doses to about 46.2 µM), for the others: at the top dose activity change, negative = growth inhibition, usual class: inhibitors; 420,000 compounds, 12% hits; note: potency is the fitted concentration of half-maximal effect; % is set by controls: 0 for no effect and ±100 for the full control effect; nearly all actives have a fitted effect of over 55% in size
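Chicken DT40 Tdp1-/- cells stably complemented with human TDP1 were seeded at 400 cells/well in medium containing 20 nM camptothecin, exposed to pin-transferred compounds, and grown at 37 °C for at least 48 hr. Viability was read as ATP luminescence.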
HepG2 tox: qHTS for Inhibitors of TGF-b: Cytotox Counterscreen | HepG2 CAGA-GFP viability, ATP luminescence, 18 h | Potency, µM (highest dose often 46.1 µM), for the others: top-dose activity change, negative = cytotoxicity, hits mostly cytotoxic | 410,000 compounds, 0.76% hits; note: potency is the fitted concentration of half-maximal effect
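CellTiter-Glo luminescence gave cytotoxicity after 18 hours at 37 degrees C. The cells were HepG2 CAGA-GFP in 1% FBS DMEM, stimulated with 500 pg/mL TGF-beta after compound addition. %Activity was normalised to no-cell wells (complete cell-killing) and DMSO (no toxicity), and curves were fitted and classified.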
TDP1 cell noCPT: qHTS for Inhibitors of human tyrosyl-DNA phosphodiesterase 1 (TDP1): qHTS in cells in absence of CPT. 420,000 compounds, 15% hits. Potency, µM (series often up to 46.2 µM), inactives show at the highest dose activity change, negative = growth inhibition, hits mostly inhibitors. DT40 Tdp1-/- hTDP1 cells, no CPT, ATP luminescence, 48 h; note: potency is the fitted concentration of half-maximal effect; % is set by controls: 0 for no effect and ±100 for the full control effect; nearly all actives have a fitted effect of over 55% in size
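No-CPT arm: Tdp1-/-;hTDP1 DT40 cells (400/well) plus compounds, incubated ≥48 hr at 37 °C. Readout CellTiter-Glo luminescence.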
TGFb SMAD3 inh: qHTS for Inhibitors of TGF-b | HepG2 CAGA-GFP TGF-b/SMAD3 reporter, GFP fluorescence, 18 h; TGF-beta stimulated, 500 pg/mL final | Potency, µM (highest dose often 46.1 µM), without a hit: at the top dose activity, negative = inhibition, actives largely listed as inhibitors | 410,000 compounds, 1.2% hits; note: potency is the fitted concentration of half-maximal effect; % is set by controls: 0 for no effect and ±100 for the full control effect; nearly all actives have a fitted effect of over 65% in size
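HEPG2 CAGA-GFP reporter cells (1000/well, DMEM with 1% FBS) received compounds, then recombinant TGF-beta at 500 pg/mL final for 18 hours at 37 degrees C. Per-cell GFP summed per well was normalised to unstimulated and stimulated DMSO controls before curve fitting.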
TDP1 block: qHTS Assay for Inhibitors of Tyrosyl-DNA Phosphodiesterase (TDP1). recombinant TDP1, AlphaScreen DNA substrate cleavage. Tyrosyl-DNA phosphodiesterase 1 (Homo sapiens), Q9NUW8. 350,000 compounds, 0.28% hits. Potency, µM (series often up to 130 µM), for inactives: top-dose activity change, negative = inhibition, actives largely listed as inhibitors; note: potency is the fitted concentration of half-maximal effect; % is set by controls: 0 for no effect and ±100 for the full control effect; nearly all actives have a fitted effect of over 40% in size
Target sequence (Q9NUW8 whole entry, looked up): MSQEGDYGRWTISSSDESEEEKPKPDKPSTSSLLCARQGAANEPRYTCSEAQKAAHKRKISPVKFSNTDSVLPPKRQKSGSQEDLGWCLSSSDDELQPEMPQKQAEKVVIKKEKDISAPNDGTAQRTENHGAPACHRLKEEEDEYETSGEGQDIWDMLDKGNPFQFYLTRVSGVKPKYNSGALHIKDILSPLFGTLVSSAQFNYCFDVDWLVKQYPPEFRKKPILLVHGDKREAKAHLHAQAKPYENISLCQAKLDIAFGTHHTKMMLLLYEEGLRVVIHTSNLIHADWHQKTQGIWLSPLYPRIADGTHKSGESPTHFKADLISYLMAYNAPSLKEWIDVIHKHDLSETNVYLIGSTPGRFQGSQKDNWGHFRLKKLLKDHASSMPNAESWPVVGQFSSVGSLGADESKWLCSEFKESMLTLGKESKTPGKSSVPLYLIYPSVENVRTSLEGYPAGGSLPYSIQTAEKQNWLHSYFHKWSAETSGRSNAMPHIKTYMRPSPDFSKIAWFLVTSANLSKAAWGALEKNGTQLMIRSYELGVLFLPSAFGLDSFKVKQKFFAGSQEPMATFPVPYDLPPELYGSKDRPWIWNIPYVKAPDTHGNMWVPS
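Compounds were preincubated with Tdp1 (1 nM final) for 15 min at room temperature before substrate (15 nM final) started a 5 min reaction; beads (10 ug/ml final) were then added for 10 min before AlphaScreen detection.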
IL-1B inflam inh: qHTS for Inhibitors of Inflammasome Signaling: IL-1-beta AlphaLISA Primary Screen. THP-1 LPS/ATP IL-1B secretion, AlphaLISA, 16 h; active compounds read low. activity change, % at 57.5 µM. 360,000 compounds, 4.7% hits. AID 743279, 2014; in the data active = activity change below about -50%; inconclusive = mostly about -30% to -49%; note: % is set by controls: 0 for no effect and ±100 for the full control effect
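THP-1 cells pretreated 1 hr with compounds (up to 57.5 uM final), then stimulated with LPS (250 ng/mL final) plus ATP (1.25 mM final); secreted IL-1B measured by AlphaLISA after 16 hr, decreased signal indicating inhibition.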
Active calls of the source: *; i = inactive; ? = inconclusive; nt = not tested or not shown; [ ] = remark or other dose. Unless noted, calls come from the whole dose curve; as a rule, active = well fitted curve in the direction sought with a large enough effect; inconclusive = small, poorly fitted or top-dose-only effect, or another doubt; inactive = no such curve, though single readings can be large; an effect the other way counts as inactive or inconclusive.

SMILES	TDP1 cell CPT	HepG2 tox	TDP1 cell noCPT	TGFb SMAD3 inh	TDP1 block	IL-1B inflam inh
Nc1ccc(-c2nc3ccccc3o2)cc1	-9%	-33%	-1%	4%	nt	8
Cc1cc2c(cc1C)CSC(c1ccccc1OC(=O)C(C)C)SC2	?	-8%	11µM*	7%	3%	10
COC(=O)COc1ccc(S(=O)(=O)Nc2ccc3c(c2)OCCO3)cc1Cl	-23%	-20%	-17%	?	4%	?
CC(NCc1ccc(OCc2ccc(Cl)cc2)cc1)C(O)c1ccccc1 (stereo unspecified)	15µM*	16µM*	?	14µM*	5%	-103*
CCN(c1ccccc1)S(=O)(=O)c1cccc(C(=O)NCC(c2cccs2)N2CCOCC2)c1 (stereo unspecified)	21µM*	3%	?	-5%	1%	?
Cc1ccc2cc(CN(Cc3ccco3)C(=O)c3cccs3)c(=O)[nH]c2c1	2.9µM*	4%	3.7µM*	0%	5%	30
COc1ccc(OC)c(NC(=O)c2c(NC(=O)CCC(=O)O)sc3c2CCCCC3)c1	?	12%	?	16%	9%	-12
COc1ccc(NC(=O)CSC2=Nc3ccccc3C3=NC(CC(=O)NCc4ccco4)C(=O)N23)cc1 (stereo unspecified)	-28%	-30%	-20%	-38%	5%	nt
COc1ccc(Cc2nc3ccc(C(=O)NCCc4ccccn4)cc3o2)cc1OC	-20%	0%	-20%	43%	4%[56.1 µM]	-7
CCOc1ccccc1N(CC(=O)NCCSc1ccccn1)S(=O)(=O)c1ccc(C)cc1	?	-14%	21µM*	?	nt	-28
CCOC(=O)[C@H]1[C@H]2COc3ccc(C)cc3[C@@H]2N2C(=O)CN(Cc3ccccc3)C(=O)[C@@]12C	?	-2%	?	6%	4%	?
CCc1ccc(S(=O)(=O)c2nnn3c2nc(NC2CCCCCC2)c2sccc23)cc1	?	-37%	16µM*	21%	-8%	nt
CCCn1cc(CN2CCC(C(=O)Nc3cccc(-c4cscn4)c3)CC2)c(C)n1	?	-3%	?	-2%	-1%	-72*
Cc1cc(C)cc(OCC(=O)Nc2cccc(-c3nnc(-c4ccco4)o3)c2)c1	?	-1%	?	3%	0%	0
COc1ccc(C[C@@H](NS(=O)(=O)c2ccc(C(=O)O)cc2)C(=O)O)cc1	nt	nt	nt	nt	6%	nt
Oc1ccc(/C=N/Nc2nc(N3CCCC3)nc(N3CCCC3)n2)cc1O	?	-20%	5.8µM*	-2%	5%	34
COc1cccc(N2CCN(C(=O)c3c4c(nc5ccccc35)C(=O)N(C3CCCCC3)C4)CC2)c1	21µM*	4%	16µM*	38%	10%	nt
Cc1nc2ncnn2c(N2CCCC(C(=O)Nc3ccccc3Br)C2)c1C (stereo unspecified)	?	-34%	15µM*	-3%	5%	8
CCCC[C@@H]1C[C@H]1C(NC(=O)c1cccnc1)c1ccc(Cl)cc1 (stereo partly specified)	nt	nt	nt	nt	-7%	nt
Cc1nc2c(OCc3ccc(C#N)cc3)cccn2c1N(C)C(=O)CCC1CCCC1	?	-21%	?	?	nt	-55*
O=C(Cn1cc(SCc2cccc(Cl)c2)c2ccccc21)N1CCCCCC1	?	-26%	?	0%	0%	nt
Cc1nc(C)n(C(C)CNC(=O)c2ccco2)n1 (stereo unspecified)	6%	-13%	10%	-12%	nt	-7
CCCCN(C=O)c1c(CC)nc2c(OCCn3cccc3)cccn12	?	-51%	23µM*	-17%	nt	-10
SCc1nc2ccccc2[nH]1	?	-11%	10µM*	2%	nt	nt
Cc1cc(C(=O)COC(=O)c2ccc(NC(=O)CC#N)cc2)c(C)n1C1CC1	21µM*	-1%	21µM*	-14%	-3%	-12
SMILES	TDP1 cell CPT	HepG2 tox	TDP1 cell noCPT	TGFb SMAD3 inh	TDP1 block	IL-1B inflam inh
Cc1nc(N2CCOCC2)c2c(C(=O)N(C)c3ccccc3)c(C)oc2n1	1%	1%	7%	-9%	4%	nt
COc1ccc(C(=O)Nc2cccc(-c3nc4ncccc4o3)c2C)cc1	-10%	-3%	?	-2%	nt	-18
O=c1ccn(CCc2c[nH]c3ccccc23)c2c1CCCC2	-24%	-1%	-19%	0%	8%	-58*
COC(=O)c1ccc(COc2cccn3c(N(C)C(=O)CCC4CCCC4)c(C)nc23)cc1	18µM*	-46%	21µM*	?	nt	16
Cc1ccc(C2(c3noc(CN(C)CCCN4CCOCC4)n3)CCCC2)cc1	nt	nt	nt	nt	6%	nt
Cc1cc(NC(=O)Nc2cccc3ccccc23)no1	9.2µM*	-25%	?	1%	5%	8
COc1cccc(-c2c(-c3cc(OC)cc(OC)c3)n(C)c3ccc(Br)cc23)c1	4%	-1%	2%	?	0%	-17
COCCn1c(=N)c(S(=O)(=O)c2ccc(F)cc2)cc2c(=O)n3cccc(C)c3nc21	?	3%	8.2µM*	11%	4%	-2
COc1ccc(CN2C[C@H](O)COC[C@@H]3O[C@H](CC(=O)NCc4ccncn4)CC[C@H]32)cc1	-7%	nt	1%	nt	nt	28
CCCOc1ccc(-c2nc(N3CCN(CC)CC3)c3ccccc3n2)cc1	?	-51%	29µM*	?	nt	-57*

Screening data from PubChem.
